Compound activity: PubChem, National Center for Advancing Translational Sciences (NCATS)
In the library only some 5.7% were active in any assay of this set; here they are far more common.
JMJD2A Tudor – blocks the human JMJD2A Tudor domain. O75164. AlphaScreen JMJD2A-Tudor / H3K4me3 peptide binding. Potency, µM (top dose mostly 114 µM), for the others: at the highest dose activity change, negative = inhibition, actives largely listed as inhibitors. hit rate 4.4% among 390,000. AID 504339; also: potency is read from the fitted curve at half-maximal effect; % is scaled to controls: 0 for no effect and ±100 for the full control effect; nearly all actives have a fitted effect of over 50% in size
PI5P4K alpha inh – blocks human PI5P4K alpha kinase activity. P48426. PI5P4Kalpha enzyme, ADP-Glo luminescence, 60 min; hits give low values. max response, %. hit rate 1.2% among 330,000; active = max response of -50% or lower; inconclusive = between -30% and -50%; inactive = -30% or higher; also: value at the top dose of about 77 µM; % is scaled to controls: 0 for no effect and ±100 for the full control effect
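Quantitative HTS of the MLSMR library against PI5P4Kalpha with substrate. ATP added last at 5 microM final; room temperature, 60 minutes. Remaining ATP depleted, ADP converted and read as luminescence.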
KDM4E inh – inhibitors of human JMJD2E histone demethylase; B2RXH2; JMJD2E catalytic domain, FDH-coupled NADH fluorescence (FDH is formaldehyde dehydrogenase); Potency, µM (doses to about 57.1 µM), without a hit: at the top dose activity change, negative = inhibition, hits mostly inhibitors; hit rate 1.6% among 230,000; AID 2147; active = well fitted inhibition curve with a large enough effect, not every such curve was filed as active; inconclusive = small, poorly fitted or top-dose-only effect, or another doubt; inactive = no such curve, though single readings can be large or run the other way;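 also: potency is read from the fitted curve at half-maximal effect; 0% = wells with enzyme and -100% = buffer wells without enzyme; nearly all actives have a fitted effect of over 50% in size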
HP1b binding inh – blocks HP1-beta chromodomain binding to methylated histone tails. P83916. AlphaScreen HP1-beta / biotin-H3K9me3 peptide binding. Potency, µM (top dose mostly 114 µM), for inactives: top-dose activity change, negative = inhibition, usual class: inhibitors. hit rate 0.56% among 390,000. AID 540317; also: potency is read from the fitted curve at half-maximal effect; nearly all actives have a fitted effect of over 70% in size
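AlphaScreen: HP1-beta (50 nM) preformed 30 min with biotin-H3(1-18)K9me3 peptide (50 nM) in PBS pH 7.4, 0.01% Tween-20. Compound added for 30 min at RT, then streptavidin donor/nickel chelate acceptor beads (10 ug/mL) for 30 min.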
BAZ2B inh – inhibitors of human BAZ2B bromodomain | AlphaScreen BAZ2B-H3K14Ac peptide displacement | Potency, µM (highest dose often 114 µM), for inactives: at the top dose activity change, negative = inhibition, usual class: inhibitors | hit rate 4.4% among 360,000; also: potency is read from the fitted curve at half-maximal effect; % is scaled to controls: 0 for no effect and ±100 for the full control effect; nearly all actives have a fitted effect of over 60% in size
Target sequence (Q9UIF8 whole entry, looked up): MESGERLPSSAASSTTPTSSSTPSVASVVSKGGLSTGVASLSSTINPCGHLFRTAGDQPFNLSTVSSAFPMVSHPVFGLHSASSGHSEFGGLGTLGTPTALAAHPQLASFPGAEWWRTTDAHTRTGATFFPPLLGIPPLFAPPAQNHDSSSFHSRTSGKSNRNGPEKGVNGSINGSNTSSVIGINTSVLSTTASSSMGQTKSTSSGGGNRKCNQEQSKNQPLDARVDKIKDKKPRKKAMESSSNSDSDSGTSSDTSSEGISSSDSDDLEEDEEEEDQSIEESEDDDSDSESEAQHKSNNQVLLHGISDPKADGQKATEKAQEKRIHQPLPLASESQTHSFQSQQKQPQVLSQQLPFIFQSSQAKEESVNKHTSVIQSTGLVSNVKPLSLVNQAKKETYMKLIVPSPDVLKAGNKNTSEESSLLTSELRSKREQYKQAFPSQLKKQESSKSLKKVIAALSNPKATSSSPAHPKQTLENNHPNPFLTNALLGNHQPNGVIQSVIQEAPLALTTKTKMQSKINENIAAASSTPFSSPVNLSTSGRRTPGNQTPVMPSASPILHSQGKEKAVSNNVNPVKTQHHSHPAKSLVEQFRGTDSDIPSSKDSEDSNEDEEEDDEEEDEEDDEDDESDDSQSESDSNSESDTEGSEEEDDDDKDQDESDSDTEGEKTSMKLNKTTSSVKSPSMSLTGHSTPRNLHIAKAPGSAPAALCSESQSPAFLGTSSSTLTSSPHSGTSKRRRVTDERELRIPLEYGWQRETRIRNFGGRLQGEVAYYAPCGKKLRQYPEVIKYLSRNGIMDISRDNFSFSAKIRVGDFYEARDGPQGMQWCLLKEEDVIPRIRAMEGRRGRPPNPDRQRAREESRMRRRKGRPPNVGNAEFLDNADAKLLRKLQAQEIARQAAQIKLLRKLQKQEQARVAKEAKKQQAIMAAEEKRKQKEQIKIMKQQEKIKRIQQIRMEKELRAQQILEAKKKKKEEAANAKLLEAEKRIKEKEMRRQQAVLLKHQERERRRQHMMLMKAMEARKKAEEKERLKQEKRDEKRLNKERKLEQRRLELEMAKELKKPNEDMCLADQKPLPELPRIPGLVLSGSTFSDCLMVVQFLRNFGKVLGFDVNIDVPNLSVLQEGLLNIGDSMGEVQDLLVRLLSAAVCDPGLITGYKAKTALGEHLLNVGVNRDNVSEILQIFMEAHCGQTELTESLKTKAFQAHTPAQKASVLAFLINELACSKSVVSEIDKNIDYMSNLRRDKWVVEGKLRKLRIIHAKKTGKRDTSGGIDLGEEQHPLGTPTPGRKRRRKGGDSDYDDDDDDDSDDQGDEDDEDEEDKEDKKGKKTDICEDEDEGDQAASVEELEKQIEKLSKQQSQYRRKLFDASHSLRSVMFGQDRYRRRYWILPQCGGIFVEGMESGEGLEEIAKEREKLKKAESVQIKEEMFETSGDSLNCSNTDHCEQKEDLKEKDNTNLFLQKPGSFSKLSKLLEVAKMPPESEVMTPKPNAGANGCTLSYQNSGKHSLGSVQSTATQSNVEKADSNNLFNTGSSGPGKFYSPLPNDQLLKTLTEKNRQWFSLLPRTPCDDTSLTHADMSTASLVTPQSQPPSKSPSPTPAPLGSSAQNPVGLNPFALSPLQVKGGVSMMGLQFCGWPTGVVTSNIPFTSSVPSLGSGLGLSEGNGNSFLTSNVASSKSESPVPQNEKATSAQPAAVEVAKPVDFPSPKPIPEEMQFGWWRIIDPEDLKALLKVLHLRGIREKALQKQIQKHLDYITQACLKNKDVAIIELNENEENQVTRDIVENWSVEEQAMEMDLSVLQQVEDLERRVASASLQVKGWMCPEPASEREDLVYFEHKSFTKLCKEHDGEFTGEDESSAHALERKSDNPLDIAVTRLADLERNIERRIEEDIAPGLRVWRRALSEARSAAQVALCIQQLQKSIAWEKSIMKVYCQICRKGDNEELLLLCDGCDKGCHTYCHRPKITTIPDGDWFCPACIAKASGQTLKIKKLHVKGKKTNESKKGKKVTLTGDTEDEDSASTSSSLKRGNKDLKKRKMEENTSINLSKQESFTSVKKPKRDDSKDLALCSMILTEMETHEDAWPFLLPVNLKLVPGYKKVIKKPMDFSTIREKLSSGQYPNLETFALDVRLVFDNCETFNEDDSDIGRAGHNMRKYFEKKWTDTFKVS
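BAZ2B 50 nM plus b-H3(5-23)K14Ac 50 nM, PBS pH 7.4/0.01% Tween-20, 30 min RT; compound added (max 110 uM), 30 min RT; streptavidin donor/Ni-chelate acceptor beads 10 ug/mL final, 20 min dark; AlphaScreen read.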
L3MBTL1 inh – blocks human L3MBTL1 | AlphaScreen L3MBTL1–H3K9me1 peptide binding | Q9Y468 | hit rate 0.66% among 230,000 | Potency, µM (top dose mostly 57.1 µM), for the others: at the highest dose activity, negative = inhibition, actives largely listed as inhibitors | AID 485360; also: potency is read from the fitted curve at half-maximal effect; % is scaled to controls: 0 for no effect and ±100 for the full control effect; nearly all actives have a fitted effect of over 60% in size
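Displacement of a biotinylated histone H3(1-15) peptide monomethylated at Lys9 (75 nM) from L3MBTL1 (50 nM) was measured by AlphaScreen after a 30 min room-temperature compound incubation; cefsulodin titration served as intraplate control.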
* marks the source's active call; other numbers are inactive results; ? = inconclusive; / = no result shown; [ ] = remark or other dose. Unless noted, calls follow the shape of the dose curve; as a rule, active = well fitted inhibition curve with a large enough effect; inconclusive = small, poorly fitted or top-dose-only effect; inactive = no such curve, though single readings can be large or run the other way.

SMILES	JMJD2A Tudor	PI5P4K alpha inh	KDM4E inh	HP1b binding inh	BAZ2B inh	L3MBTL1 inh
CN1CCN(c2ccc(NC(=O)c3ccc(Cl)cc3)cn2)CC1	-6%	-4	-5%	9%	-26%	-18%
O=C(Nc1cnc(N2CCC(N3CCCCC3)CC2)c(C(=O)O)c1)c1ccc(Br)cc1	79µM*	/	/	-3%	?	/
COc1cc(N)c2ncccc2c1OC	-28%	-2	/	-11%	/	/
Cc1ccc(-c2c3c(=O)n(C)c(=O)n(C)c3c3c(C(F)(F)F)nc4ccccc4n23)cc1	22%	/	/	92%	20%	/
Cc1ccc(Nc2c(-c3ccccn3)nc3cc(C)ccn23)cc1	40µM*	11	0%	?	16µM*	/
CC(C)(C)OC(=O)N1CCC(c2c(C(=O)N3CCC(c4ccccc4)C3)cnn2-c2cccc(Cl)c2)CC1 (stereo unspecified)	?	/	/	28%	-10%[57.1 µM]	/
CCOC(=O)N1CCC(NC(=O)Cn2ncc3ccccc32)CC1	-20%	/	5%	43%	7%	/
CCOC(=O)C1(C)C=C(Nc2cccc(C(=O)O)c2)C(=O)N1c1cccc(C(=O)O)c1 (stereo unspecified)	-6%	/	/	47%	1%	/
CCN(Cc1ccccc1)S(=O)(=O)c1ccc(F)c(C(=O)Nc2cc(C(F)(F)F)ccc2Cl)c1	2%	/	/	43%	-7%	/
Cc1ccccc1OCC(O)CN1CCN(CC(O)COc2ccccc2C)C(C)C1 (stereo unspecified)	2µM*	14	/	?	22µM*	/
Cc1cccc(-n2c(-c3ccco3)n[nH]c2=S)c1	5.6µM*	?	?	-35%	-5%	1%
O=C(CSc1nnc([C@@H]2CCCN2)o1)c1ccc(Cl)cc1	?	?	-5%	33%	-30%	0%
CC[C@@H](NCCCn1ccc(NC(=O)OCc2ccccc2)nc1=O)c1ccccc1	/	-2	/	/	/	/
COc1cc(OC)c(NC2(c3ccccc3)C(=O)c3ccccc3C2=O)cc1Cl	20µM*	/	/	?	22µM*	/
COc1cccc(-c2coc3ccc(Br)cc3c2=O)c1	/	/	-7%	/	/	/
COc1ccc([C@@H]2C=C(C(=O)O)O[C@H](OCCCCO)C2)cc1	?	-1	?	34%	79µM*	/
CC(=O)c1cccc(OCC(O)CNCCc2ccc(Cl)cc2)c1 (stereo unspecified)	?	-7	/	8%	20µM*	/
CCOc1cc(/C=C\c2[nH]c(=O)[nH]c(=O)c2[N+](=O)[O-])ccc1OC(C)CC (stereo unspecified)	-31%	/	0%	-9%	2%	/
COc1cc2c(C#N)c(N3CCc4ccccc4C3)nc(N)c2c(N)n1	4.5µM*	?	?	-21%	?	-19%
COc1ccc(CN2CCN(C(=O)c3cccnc3)CC2)cc1Br	3.2µM*	/	?	?	35µM*	-3%
C/C(=N/NC(=O)c1ccncc1)c1ccccc1	?	-10	/	54%	0%	3%
COc1cc(CNCc2ccccn2)ccc1OCc1ccccc1Cl	45µM*	21	10%	-2%	?	-22%
S=c1[nH]nc(Cc2cccs2)n1-c1ccccc1	7.9µM*	-5	5%	32%	-32%	6%
CCOC(=O)c1ccccc1NC(=O)N1CCOc2ccc(Cl)cc21	-20%	/	/	35%	-32%	/
O=C(N/N=C/c1ccc2c(c1)OCO2)c1sc2cc(Cl)ccc2c1Cl	89µM*	?	6%	103%	?	2%
SMILES	JMJD2A Tudor	PI5P4K alpha inh	KDM4E inh	HP1b binding inh	BAZ2B inh	L3MBTL1 inh
COc1cccc(-n2c(C)cc(/C=C3\C(=N)N4N=C(CC(=O)N5CCOCC5)SC4=NC3=O)c2C)c1	-2%	0	/	16%	50µM*	/
Cc1c(N=Nc2c(-c3ccc([N+](=O)[O-])cc3)[nH]n(C(N)=S)c2=O)cccc1[N+](=O)[O-]	?	-62*	-10%	?	?	-6%
Cc1cc(C)c(S(=O)(=O)Nc2ccc(N(C)C)cc2)c(C)c1-n1cnnn1	?	4	/	-27%	40µM*	/
CC(=O)CC[N+](C)(C)C	-1%	-6	/	79µM*	/	/
Cc1onc(-c2ccccc2)c1-c1n[nH]c(=S)n1-c1ccccc1	63µM*	-6	/	-21%	/	/
CCOc1ccc2nc(/N=C/c3nc(-c4ccc(Br)cc4)oc3O)sc2c1	-19%	-63*	?	?	14%	-6%
CN(C(=O)c1ccno1)c1nnc(-c2ccccn2)s1	?	-1	/	49%	50µM*	-1%
CCC(CO)Oc1cc(NCc2ccccc2)c2ncn(C(C)C)c2c1 (stereo unspecified)	?	-1	/	14%	/	-25%
CC(C)c1ccc(CNC(=O)C(=O)NCCCn2ccnc2)cc1	-27%	14	12%	14%	50µM*	/
O=S(=O)(Nc1ccc2c(c1)nc1n2CCN(Cc2ccccc2)C1)c1ccc(F)cc1	89µM*	-16	?	48%	-32%	-2%
Cc1cc(C)c2c(=O)n(CC(=O)Nc3cccc(F)c3)sc2n1	1.1µM*	-67*	?	?	50µM*	-4%
O=C(O)c1ccc(COc2ccccc2/C=C2\NC(=O)N(Cc3ccccc3F)C2=O)cc1	40µM*	-25	2%	?	-23%	-13%
CN(C)C(=O)c1cccc(-c2cc(NC=O)c3ncc(-c4ccc(F)cc4)n3c2)c1	/	-30	/	/	/	/
CN1CCc2cc(O)c(O)cc2C(c2ccccc2)C1 (stereo unspecified)	-24%	-1	20µM*	-5%	-22%	2%
CCNC(=O)N1c2ccc(OC)cc2C(C)=CC1(C)C	-31%	/	?	-3%	?	-10%
C#CCOCCOCCOCCNc1nc(N2CCOCC2)nc(N2CCN(C(=O)[C@H]([C@@H](C)CC)n3cc([C@@H](N)Cc4ccc(O)cc4)nn3)CC2)n1	-24%	-4	-6%	30%	-20%	3%
O=C1CCCN1CCCNC(=S)Nc1ccccc1	7%[57.1 µM]	9	-5%	56%	2%	12%
O=C(CN1CCCCC1)Nc1ccccc1	-5%	-1	-4%	44%	5%	/
Cc1nc2ccccc2c(=O)n1-c1cccc(NC(=O)c2cccs2)c1	-15%	6	/	25%	14%	-5%
CCOc1ccc(NC(=O)CSc2cn[nH]n2)cc1	-4%	8	/	39%	9%	2%
Cc1[nH]c2ccc(C(=O)N3CCN(c4ccccc4Cl)CC3)cc2c1C	45µM*	1	/	?	22µM*	/
